For 18 compounds, Potency and outcome results are on record in PubChem BioAssay (Tox21).

Test [1] can be described thus: qHTS assay to identify small molecule antagonists of the progesterone receptor (PR) signaling pathway - cell viability counter screen (AID 1346798). Note: nearly all actives have a fitted effect of over 50% in size. Note: potency is the fitted concentration of half-maximal effect. Summed up:
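PR-UAS-bla HEK293T cells in medium with 2% charcoal-stripped FBS were treated with compounds plus R5020 for 16 hr at 37C. Cell viability was then read by CellTiter-Glo luminescence after 30 min at room temperature in the same wells.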
(Quantitative high-throughput screening tests each substance at several concentrations.)

Test [2] is described as follows: qHTS assay to identify small molecule agonists of the progesterone receptor (PR) signaling pathway - cell viability counter screen (AID 1346799; calls by dose curve; note: nearly all actives have a fitted effect of over 45% in size; note: potency is the fitted concentration of half-maximal effect). The method, boiled down: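 PR-UAS-bla HEK293T cells, 3,000 per well in medium with 2% charcoal-stripped FBS, were preincubated 6 hr at 37C, then exposed to compounds for 16 hr; viability was read as CellTiter-Glo luminescence after 30 min at room temperature.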

Test [3] can be described thus: qHTS assay to identify small molecule antagonists of the TGF-beta/Smad signaling pathway - cell viability counter screen (AID 1346824). Note: nearly all actives have a fitted effect of over 50% in size. The method, boiled down:
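Cytotoxicity counter-screen run in the same wells as the beta-lactamase Smad reporter read: CellTiter-Glo luminescence after 30 min at room temperature. HEK 293T SBE-bla cells had 5 hr compound exposure at 37 C with TGF-beta1 (0.25 ng/mL stock).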

A short description of test [4]: qHTS assay to identify small molecule agonists of the TGF-beta/Smad signaling pathway - cell viability counter screen (AID 1346829). Note: nearly all actives have a fitted effect of over 45% in size. Note: potency is the fitted concentration of half-maximal effect. The method, boiled down: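 Same-well cytotoxicity: CellTiter-Glo added after the 2 hr room-temperature beta-lactamase substrate step, luminescence measured 30 min later; cells had 5 hr of compound at 37 C.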
Test [5] in a line: qHTS assay to identify small molecule agonists of the TGF-beta/Smad signaling pathway (AID 1346859; active = well fitted activation curve with a large enough effect in the signal ratio in the repeat runs, not every such curve was filed as active; the % refers to the signal ratio; note: series mostly up to about 77 µM). Summed up: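 HEK 293T cells stably carrying a beta-lactamase reporter driven by the Smad binding element were seeded overnight, exposed to DMSO-dissolved compounds for 5 hr at 37 C, 5% CO2, then loaded with FRET substrate for 2 hr at room temperature.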
A short description of test [6]: Caspase-3/7 induction in HepG2 cells by small molecules, qHTS assay (AID 1346978). Note: nearly all actives have a fitted effect of over 15% in size. Note: potency is the fitted concentration of half-maximal effect. The method, boiled down:
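Caspase-3/7 induction was measured by Caspase-Glo 3/7 luminescence (30 min, room temperature) after a 17 hr compound exposure of wild-type HepG2 cells seeded at 2,000 per well and pre-incubated 5 hr.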

Test [7] in a line: Caspase-3/7 induction in CHO-K1 cells by small molecules, qHTS cell viability counter screen (AID 1346979). Note: nearly all actives have a fitted effect of over 35% in size. Note: potency is the fitted concentration of half-maximal effect. Summed up:
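Wild-type CHO-K1 cells were seeded at 1,500 per well, rested 5hr at 37 C, then exposed to compounds in DMSO. After 16hr, CellTiter-Fluor reagent was added and fluorescence read 1hr later as the viability measure.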

Test [8] can be described thus: Human pregnane X receptor (PXR) small molecule agonists, qHTS cell viability counter screen (AID 1346977). Note: nearly all actives have a fitted effect of over 50% in size. Note: potency is the fitted concentration of half-maximal effect. Summed up: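 PXR-Luc HepG2 cells in medium with 5% charcoal-stripped FBS were pre-incubated 5hr, then exposed to compounds for 24hr at 37C. Viability was read in the same wells by CellTiter-Fluor fluorescence, reagent added after 23hr with a 1hr incubation.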

The target of test [9] is Thyrotropin-releasing hormone receptor (Homo sapiens) (UniProt P34981). As to the kind of experiment: qHTS assay to identify small molecule antagonists of the thyrotropin-releasing hormone receptor (TRHR) signaling pathway (AID 1346877; active = well fitted inhibition curve with a large enough effect in the repeat runs, not every such curve was filed as active; note: series mostly up to about 51 µM). The method, boiled down: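 Intracellular calcium fluorescence, read kinetically every second over 3 min, reports TRH-evoked signalling in HEK293 cells carrying TRHR. Test compounds were added 5 min ahead of a 1 nM TRH challenge.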
Thyrotropin-releasing hormone receptor (Homo sapiens), sequence (P34981 whole entry, looked up): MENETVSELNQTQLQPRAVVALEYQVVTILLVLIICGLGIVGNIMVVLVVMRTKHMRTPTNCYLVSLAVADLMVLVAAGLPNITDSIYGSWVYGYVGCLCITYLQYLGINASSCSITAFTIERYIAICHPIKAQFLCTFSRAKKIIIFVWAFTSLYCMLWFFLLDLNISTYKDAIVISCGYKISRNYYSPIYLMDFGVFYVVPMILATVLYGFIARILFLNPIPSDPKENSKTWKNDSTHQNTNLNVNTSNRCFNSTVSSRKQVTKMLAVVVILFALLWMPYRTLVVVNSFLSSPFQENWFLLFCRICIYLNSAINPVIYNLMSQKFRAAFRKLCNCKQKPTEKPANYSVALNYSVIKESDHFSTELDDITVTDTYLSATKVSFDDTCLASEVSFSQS

For test [10] the target is unchanged. The test can be described thus: qHTS assay to identify small molecule agonists of the thyrotropin-releasing hormone receptor (TRHR) signaling pathway (AID 1346891; calls by dose curve; note: series mostly up to about 58 µM). Summed up:
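TRHR-expressing HEK293 cells were plated 18 h at 37 °C/5% CO2, loaded with calcium dye 2 h at 37 °C, then given compound in DMSO; fluorescence was read kinetically for 3 min at 1 s intervals.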

A number with no mark means an inactive call. Results filed as inconclusive are left out. Activity calls are given as the source filed them. Unless noted, calls come from the whole dose curve; as a rule, active = well fitted curve in the direction sought with a large enough effect in the repeat runs; inconclusive = weak or mixed curves; inactive = no such curve, though single readings can be large; an effect the other way counts as inactive or inconclusive.

In the case of `O=[N+]([O-])c1ccc(O)c2ncccc12`, the Potency is 0.531 µM (active) in test [1] and 8.41 µM (active) in test [7]. In addition, the Potency result in test [2], in test [3], in test [4] and in [6] was “inactive” in each case. Also, the compound was classed as inactive in test [5].
For the compound `Clc1ccc2c(Cl)ccnc2c1`, the Potency entry in test [1], in test [2], in [3], in test [4], in test [8] and in [6] was “inactive” each time. In addition, the Potency entry in [7] is “inactive”. The result in [5] was inactive.
As for `C=C(C)C1CCC(C)CC1O` (stereo unspecified), the Potency entry in [1], in test [2], in test [3], in test [4], in test [8] and in [6] was “inactive” in each case. The Potency result in test [7] is “inactive”. Further, the outcome in test [5] was inactive.
Consider `SC1CCCCC1`, for which the Potency result in test [1], in test [2], in test [3], in test [4], in [9] and in [8] was “inactive” each time. Also, the Potency result in test [6] and in test [7] was “inactive” throughout. Moreover, the compound was classed as inactive in [5].
For the compound `C/C(=C\c1ccc(C(=O)O)cc1)c1ccc2c(c1)C(C)(C)CCC2(C)C`, the Potency entry in [1], in test [2], in [3], in test [4], in test [10] and in [8] was “inactive” throughout. In addition, the Potency result in [6] and in test [7] was “inactive” each time. Moreover, the call in [5] was inactive.
Consider `O=C1CCC(=O)N1`, for which the Potency result in [1], in test [2], in test [3], in test [4], in test [9] and in test [8] was “inactive” in each case. Further, the Potency result in test [6] and in test [7] was “inactive” throughout. The outcome in test [5] was inactive.
On to `CC1=CC[C@@H](C(C)(C)O)CC1`, for which the Potency entry in test [1], in [2], in test [3], in test [4], in test [9] and in [8] was “inactive” throughout. The Potency entry in [6] and in test [7] was “inactive” each time. Also, in test [5], the compound was classed as inactive.
`CC(C)=CCC[C@H](C)CC=O`: the Potency result in [1], in test [2], in test [3], in test [4], in test [8] and in test [6] was “inactive” throughout. Besides, in [7], the Potency entry was “inactive”. Further, the compound was called inactive in test [5].
Turning to `CCCCCCCCCCCCCCCCC(C(=O)O)C(O)(CC(=O)O)C(=O)O` (stereo unspecified), the Potency result in test [1], in [2], in [3], in test [4], in test [9] and in [8] was “inactive” throughout. In addition, the Potency entry in test [6] and in test [7] was “inactive” throughout. Also, the compound was called inactive in test [5].
In the case of `C=C1CC[C@H]2O[C@]2(C)CC[C@@H]2[C@@H]1CC2(C)C`, the Potency result in test [1], in test [2], in test [3], in [4], in test [8] and in [6] was “inactive” in each case. Moreover, the Potency result in test [7] was “inactive”. In addition, the call in [5] was inactive.
As to `CCN(CC)c1ccc(N=Nc2ccccc2)cc1`, the Potency result in [1], in test [4] and in test [6] was “inactive” throughout. In addition, the outcome in test [5] was inactive. Further, the Potency is 27.3 µM (active) in test [8] and 48.6 µM (active) in test [7].
For `Cc1cc(F)ccc1-c1cc(N2CC[C@@H](O)[C@H]2CO)ncc1N(C)C(=O)C(C)(C)c1cc(C(F)(F)F)cc(C(F)(F)F)c1`, the Potency result in test [1], in [3], in [4], in test [9] and in [10] was “inactive” in each case. For the same compound, the figures for the Potency in [8], in [6] and in test [7] were 38 µM (active), 38 µM (active) and 24 µM (active), respectively.
For `CCC(C)(C)c1ccc(CC(C)CN2C[C@@H](C)O[C@@H](C)C2)cc1` (stereo partly specified), the Potency result in test [1], in [3], in test [4], in [9], in test [8] and in test [6] was “inactive” in each case. Also, the result in test [5] was inactive.
`Nc1ccc(F)c([N+](=O)[O-])c1`: the Potency entry in [1], in [3], in [4], in [9], in test [10] and in test [8] was “inactive” throughout. Besides, the Potency result in test [6] and in [7] was “inactive” in each case. Moreover, the compound was classed as inactive in test [5].
Turning to `C=C1C(CCl)(CCl)C2(Cl)C(Cl)C(Cl)C1(Cl)C2(Cl)Cl` (stereo unspecified), the values for the Potency in test [1], in test [4] and in test [7] were 67.8 µM (active), 54.3 µM (active) and 53.8 µM (active), respectively. Moreover, the Potency entry in test [3], in test [9] and in test [10] was “inactive” in each case. For the same compound, the call in [5] was inactive.
In the case of `O=C(CCN1CCC(c2ccccc2)C1)c1ccc2c(c1)OCCO2` (stereo unspecified), the Potency result in test [1], in [3], in test [4], in test [9] and in test [6] was “inactive” in each case. The compound was classed as inactive in test [5]. Also, the Potency is 23.7 µM (active) in test [8] and 26.6 µM (active) in test [7].
Take `CN(C)CCOc1ccc(/C(=C(/CCCl)c2ccccc2)c2ccccc2)cc1`: the Potency in test [1] is 51 µM (active); in test [2], 57.2 µM (active); in [8] it was 22.8 µM (active); in test [6], 57.2 µM (active); in test [7], 51 µM (active). Further, the Potency entry in test [3], in test [9] and in test [10] was “inactive” each time. The outcome in test [5] was inactive.
As for `O=C1c2ccccc2C(=O)c2c(Cl)cccc21`, the Potency entry in test [1], in test [2], in test [3], in test [9], in test [10] and in test [8] was “inactive” throughout. Moreover, the Potency entry in test [6] was “inactive”. Further, the outcome in test [5] was inactive.
